Data taken from PubChem BioAssay AID651678 (Sanford-Burnham Center for Chemical Genomics, 2012).
The list shows a part of the results. The source made the active and inactive calls. Cut-off read from the data, not from the text of the source: active = inhibition mostly above about 35% (no sharp cut-off); inactive = mostly below about 32%.

Target: Sentrin-specific protease 1 (Homo sapiens) (UniProt Q9P0U3)
Assay: retest of SENP1 SUMO protease blockers – biochemical, FRET endpoint, single concentration, confirmation (AID 651678);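 note: 0% = enzyme with DMSO and 100% = no enzyme control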
Settings: recombinant SENP1, CyPet-SUMO1-YPet FRET cleavage; at 10 µM; hits give high values

Sentrin-specific protease 1 (Homo sapiens), sequence (Q9P0U3 419-644 limits assumed): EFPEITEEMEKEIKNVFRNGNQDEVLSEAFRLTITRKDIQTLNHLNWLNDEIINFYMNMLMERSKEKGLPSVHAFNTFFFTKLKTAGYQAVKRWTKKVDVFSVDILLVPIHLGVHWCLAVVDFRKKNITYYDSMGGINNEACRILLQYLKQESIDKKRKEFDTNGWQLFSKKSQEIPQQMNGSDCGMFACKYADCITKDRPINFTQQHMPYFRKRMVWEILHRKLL

COc1ccccc1N=Nc1c(O)[nH]c(=S)[nH]c1=O
inhibition: 52% (active)
